Source: PubChem BioAssay (several laboratories)
A selection: hits, their analogues and other compounds. The true share with any hit is near 3.6%.
LMP1 NFkB inh = EBV LMP1-driven NF-kappaB luciferase reporter inhibitors, primary screen, cell-based, luminescence, single point | LMP1-induced NF-kappaB luciferase reporter cells | actives 0.69% (n = 350,000) | inhibition, % at 12.5 µM | AID 504558, 2011; in the data active means inhibition above about 41%; inconclusive means no clear call, values can overlap the other calls;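 further: 0% = neutral control wells and 100% = reference inhibitor control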
TWEAK Fn14 block = inhibitors of TWEAK-Fn14 signaling, primary screen, luciferase reporter cells, uHTS. TWEAK-stimulated Fn14 reporter cells, luciferase luminescence, 8 h. inhibition, % at 10 µM. actives 2% (n = 360,000); in the data active means inhibition above about 50%
HSF1 activator = HSF-1 activators, primary screen, NIH3T3-HGL cells, MG132 stress, luminescence, single point. activation, % at 9 µM. NIH3T3-HGL HSF-1 luciferase reporter, 8 h; 100% = twice DMSO control signal. actives 1.7% (n = 300,000);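 active means mean replicate activation of at least 50% with a set share of replicates each reaching 50%; inconclusive means only one of those two conditions met; inactive means mean below 50% and too few replicates reaching it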;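 further: 0% = median of the neutral control wells and 100% = twice that signal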
TROY NFkB inh = inhibitors of TROY-driven NF-kB signaling, primary screen, Q293 LMP1-TROYcd cells, NF-kB luciferase, uHTS | Q293 LMP1-TROYcd NF-kB luciferase reporter, 4 h | inhibition, % at 10 µM | actives 0.98% (n = 360,000);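 active means compounds whose plate-normalised and pattern-corrected inhibition of the luciferase reporter signal at the single screening dose is 50% or more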
HSF1 inhib = HSF1 inhibitors in luciferase reporter cells, primary screen, cell-based, NIH3T3, luminescence | actives 0.77% (n = 300,000) | AID 2098, 2009 | activity change, negative = inhibition, % at 7.5 µM (by protocol) | NIH3T3-HGL HSE-luciferase, MG132-induced, luminescence 8 h; active compounds read low;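 active means more than half of replicate wells show activity change below -50%, luminescence cut by over half; inconclusive means some wells, but at most half, below -50%; inactive means no replicate well below -50%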;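 further: luciferase reports HSF-1 transcriptional activity via heat shock element; 0% = median of DMSO wells and -100% = zero luminescence signal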
LGR2 inh = inhibitors of bursicon-induced LGR2 CRE-luciferase signal, primary screen, cell-based, HEK293, CRE-luciferase reporter, bursicon stimulation. Drosophila bursicon receptor LGR2 (rickets). bursicon-stimulated, 4 h. inhibition, % at 9.99 µM. actives 0.35% (n = 380,000). AID 720647, 2013;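 active means drop in luminescence signal, shown as inhibition above about 50% in the replicate tests, limit read from the data, passing the limit was not always enough; inconclusive means probably only some replicates passing the limit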;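 further: agonist challenge used bursicon conditioned medium at about half maximal strength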
Active calls of the source: *; ? = inconclusive; · = no result given.

SMILES | LMP1 NFkB inh | TWEAK Fn14 block | HSF1 activator | TROY NFkB inh | HSF1 inhib | LGR2 inh
Cc1ccc(S(=O)(=O)N(C)C[C@H]2Oc3ccc(NC(=O)Nc4ccc(F)cc4)cc3C(=O)N([C@H](C)CO)C[C@H]2C)cc1 | · | · | · | · | · | -9
CCCNC(=O)N(C)C[C@H]1Oc2ncc(C#CCc3ccccc3)cc2C(=O)N([C@H](C)CO)C[C@@H]1C | · | · | · | · | · | -2
CC(=O)Nc1cccc(-c2csc(Nc3cc(C)ccn3)n2)c1 | -19 | 49 | 11 | 21 | 11 | ·
CCC(C(=O)OCC(=O)Nc1cc(Cl)ccc1Cl)c1ccccc1 (stereo unspecified) | 3 | -34 | -74 | -26 | -66* | 15
COCC(=O)N1CC2(C1)CN(S(C)(=O)=O)[C@@H](CO)c1[nH]c3cc(OC)ccc3c12 | · | · | · | · | · | -8
N#CC1=C(c2ccccc2)/C(=C/c2ccccc2)OC1=O | 13 | 83* | ? | -6 | 112 | -12
CC(=O)OC[C@]12CC[C@H]3[C@@](C)(CC[C@H]4C(C)(C)CCC[C@]34C)[C@@H]1CC(C1=CC(=O)OC1O)O2 (stereo partly specified) | · | 108* | · | 88* | · | ·
CCS(=O)(=O)Nc1cccc(-c2nc3cccnc3s2)c1 | -14 | 23 | 5 | -11 | 7 | -37
COc1ccc2sc3cccc(NCCN(C)C)c3c(=O)c2c1 | · | -32 | · | -44 | · | -4
COc1ccc(NC(=O)N(C)C[C@@H]2Oc3ccc(NC(=O)CCCN(C)C)cc3C(=O)N([C@H](C)CO)C[C@H]2C)cc1 | · | · | · | · | · | -1
Cc1nc2cc(-c3ccccc3)sc2c(=O)n1N | 74* | 95* | -58 | 79* | -53* | 98*
Cc1ccc(O)c(N=Nc2ccccc2)n1 | 10 | 57* | 37 | 26 | 22 | ?
COc1cc(/C=N/N=C(N)N)ccc1OCc1ccccc1Cl | 4 | 2 | 55* | 0 | 17 | 8
O=C(Oc1c(CN2CCOCC2)cc(Cl)c2cccnc12)c1ccccc1Cl | 71* | 7 | 6 | 7 | -5 | 11
C[C@H](CO)N1C[C@H](C)[C@H](CN(C)S(=O)(=O)c2ccc(Cl)cc2)OCc2ccccc2-c2c(n(C)c3ccccc23)C1=O | 2 | 62* | · | 24 | · | 38
Cc1ccc(OCC(=O)Nc2ccccc2F)cc1C | -17 | -13 | -9 | -92 | 0 | -95
CCCOc1ccc(/C=N/Nc2cccc([N+](=O)[O-])c2)c(O)c1 | -60 | -9 | 6 | -58 | 17 | -80
C[C@H]1CN([C@@H](C)CO)C(=O)Cc2cc(NS(=O)(=O)c3ccccc3)ccc2O[C@@H]1CN(C)C(=O)Nc1ccc2c(c1)OCO2 | · | · | · | · | · | -5
CCOC(=O)C1=C[C@@H](C2CCCCC2)N(S(=O)(=O)c2ccc([N+](=O)[O-])cc2)[C@H]1c1ccccc1 | · | 75* | · | -9 | · | 8
CCN(CC)c1ccc2nc3ccc(N)cc3[n+](-c3ccccc3)c2c1 | 53* | 11 | · | -2 | · | 59*
Cc1cccc(NC(=O)CCNS(=O)(=O)c2cccc3nsnc23)c1 | -18 | 3 | -5 | 17 | -2 | ·
O=C(Nc1ccc(Cl)cc1)/C(=C/c1cccc(O)c1)c1nc2ccccc2s1 | -3 | 104* | -74 | 83* | -76* | 86*
CC1(C)Cc2c(ccc3ccccc23)/C(=C/C(=O)N2CCCCC2)N1 | 58* | 12 | 3 | -3 | 4 | -12
COc1cc(C(=O)NCCOc2ccccc2C)c(Br)c(OC)c1OC | 7 | -18 | 13 | -3 | 11 | -5
CCOc1ccccc1CNS(=O)(=O)c1ccc(-c2cnc(C3CC3)o2)cc1 | 30 | 33 | -43 | 56* | -39 | -3
SMILES | LMP1 NFkB inh | TWEAK Fn14 block | HSF1 activator | TROY NFkB inh | HSF1 inhib | LGR2 inh
O=C(c1nnsc1S(=O)(=O)c1ccc(Cl)cc1)N1CCOCC1 | 39 | 91* | -81 | 68* | -80* | 102*
CCOC(=O)c1sc(NC(=O)CSc2nc(C)cc(C)n2)c(C#N)c1C | 10 | 0 | -22 | 23 | -5 | ·
N/C(=N\OC(=O)c1ccc(Cl)cc1)c1ccc(Cl)cc1 | -42 | -6 | -3 | -51 | 12 | ·
COc1ccc2c(c1)CC/C(=C/c1ccccn1)C2=O | 5 | 40 | 66* | 1 | 38 | 15
Cc1noc(C)c1NC(=O)Nc1ccc2c(c1)C(=O)N([C@H](C)CO)C[C@H](C)[C@H](CN(C)C(=O)C1CCCCC1)OCCCC[C@H](C)O2 | · | · | · | · | · | 1
O=C(COc1ccccc1Cl)Nc1nc(-c2ccncc2)cs1 | 11 | 53* | · | 37 | · | 26
COc1ccc(S(=O)(=O)Nc2cccc3c2O[C@H](CN(C)C(=O)Nc2ccccc2)[C@@H](C)CN([C@@H](C)CO)C3=O)cc1 | · | · | · | · | · | -8
CCCNC(=O)N(C)C[C@@H]1Oc2ncc(C#CC3(O)CCCC3)cc2C(=O)N([C@H](C)CO)C[C@H]1C | · | · | · | · | · | -3
COc1ccc(-[n+]2c(C)cc(/C=C3\Sc4ccccc4N3C)cc2C)cc1 | -7 | 5 | 1 | 29 | -9 | -1
O=C(Nc1ccc(N2CCN(C(=O)c3ccco3)CC2)c(Cl)c1)c1cccs1 | 14 | 108* | 9 | 35 | -4 | ·
COc1ccc2c3c(n(C)c2c1)[C@@H](CO)N(C(C)=O)CC31CN(Cc2cccnc2)C1 | · | · | · | · | · | -3
CC(C)c1c(C(=O)N/N=C/c2cccc(OCc3ccccc3)c2)nnn1-c1nonc1N | -11 | 43 | -3 | 58* | 7 | 13
CCCCn1nnc(NC(=O)Cc2ccc(Cl)cc2)n1 | -2 | 74* | -6 | · | -2 | ·
C[C@@H]1CCCCO[C@@H](CN(C)Cc2ccc3c(c2)OCO3)[C@@H](C)CN([C@H](C)CO)C(=O)c2cc(NC(=O)c3ccncc3)ccc2O1 | · | · | · | · | · | 3
Cc1nc2scc(C)n2c(=O)c1S(=O)(=O)N1CCN(c2cccc(C(F)(F)F)c2)CC1 | -6 | 12 | -70 | 2 | -65* | 14
